# Key:
# Experiment in all cases: DAPPL (digital affinity profiling via proximity ligation, sequencing); 10 mM Tris-HCl pH 7.5, 50 mM NaCl, 1 mM DTT, 4% glycerol, room temperature, 30 min; GST-TFs on glutathione beads, 16-mer random dsDNA library, 0.1% formaldehyde crosslink after washing; high values mean tight binding
# Conditions in all cases: protein: recombinant; tags: N-terminal GST; dsDNA, one strand shown
# ELK1 = molecular target: T1, ELK1 (Homo sapiens, UniProt P19419 1-428)
# T1 sequence: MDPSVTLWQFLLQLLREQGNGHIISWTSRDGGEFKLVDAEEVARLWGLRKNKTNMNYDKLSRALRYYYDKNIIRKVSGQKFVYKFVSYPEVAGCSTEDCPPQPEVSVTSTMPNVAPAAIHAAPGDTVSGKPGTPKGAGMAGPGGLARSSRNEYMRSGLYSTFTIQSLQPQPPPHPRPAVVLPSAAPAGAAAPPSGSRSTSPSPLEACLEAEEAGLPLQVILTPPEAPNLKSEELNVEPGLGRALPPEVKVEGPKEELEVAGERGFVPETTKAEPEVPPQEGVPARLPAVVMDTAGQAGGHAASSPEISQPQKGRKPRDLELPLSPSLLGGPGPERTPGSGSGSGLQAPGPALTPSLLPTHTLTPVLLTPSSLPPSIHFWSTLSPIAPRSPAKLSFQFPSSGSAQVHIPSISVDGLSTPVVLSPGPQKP
# Procedure, shortened: (§1)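 Human transcription factors fused to GST were expressed in yeast, captured on glutathione beads, given DNA barcodes and pooled with a GST-only negative control. Pools were incubated with 200 nmole of a 16-mer random double-stranded DNA library in Tris/NaCl/DTT/glycerol buffer at room temperature for 30 min. They were then washed, crosslinked with 0.1% formaldehyde, proximity-ligated (BsaI/T4 ligase, 1 h, 37 °C), PCR-amplified and sequenced on an Illumina NextSeq500. Binding signal is each 6-mer's read frequency for a factor divided by its frequency for the GST control.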
# GABPA = molecular target: T2, GABPA (Homo sapiens, UniProt Q06546 1-454)
# T2 sequence: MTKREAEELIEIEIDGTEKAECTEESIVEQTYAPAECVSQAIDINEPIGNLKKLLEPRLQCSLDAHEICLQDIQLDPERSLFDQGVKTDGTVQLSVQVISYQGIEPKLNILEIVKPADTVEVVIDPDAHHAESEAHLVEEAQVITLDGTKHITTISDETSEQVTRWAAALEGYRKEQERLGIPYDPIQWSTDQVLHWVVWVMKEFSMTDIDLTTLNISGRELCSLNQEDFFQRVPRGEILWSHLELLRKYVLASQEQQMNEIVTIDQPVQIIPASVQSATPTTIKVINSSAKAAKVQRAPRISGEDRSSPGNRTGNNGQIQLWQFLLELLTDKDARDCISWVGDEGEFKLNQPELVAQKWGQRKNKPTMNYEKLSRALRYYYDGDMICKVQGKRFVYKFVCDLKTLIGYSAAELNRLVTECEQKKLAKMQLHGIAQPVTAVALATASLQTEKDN
# Procedure, shortened: as §1
# ERG = molecular target: T3, ERG (Homo sapiens, UniProt P11308 1-479)
# T3 sequence: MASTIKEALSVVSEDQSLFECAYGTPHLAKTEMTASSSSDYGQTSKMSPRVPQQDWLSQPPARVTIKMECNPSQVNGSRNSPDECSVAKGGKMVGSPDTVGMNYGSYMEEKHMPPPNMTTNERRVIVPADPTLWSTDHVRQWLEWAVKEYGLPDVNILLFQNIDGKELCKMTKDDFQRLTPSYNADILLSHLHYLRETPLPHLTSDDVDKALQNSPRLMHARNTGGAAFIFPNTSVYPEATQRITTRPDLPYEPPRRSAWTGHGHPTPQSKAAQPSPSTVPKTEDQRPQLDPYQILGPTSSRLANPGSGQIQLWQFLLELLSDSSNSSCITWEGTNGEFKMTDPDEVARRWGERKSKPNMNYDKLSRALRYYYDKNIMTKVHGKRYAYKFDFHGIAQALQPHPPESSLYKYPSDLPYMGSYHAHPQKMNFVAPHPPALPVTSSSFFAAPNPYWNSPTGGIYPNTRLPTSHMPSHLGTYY
# Procedure, shortened: as §1
# ELF1 = ELF1 (Homo sapiens, UniProt P32519 1-619)
# Sequence of ELF1 (P32519 whole entry): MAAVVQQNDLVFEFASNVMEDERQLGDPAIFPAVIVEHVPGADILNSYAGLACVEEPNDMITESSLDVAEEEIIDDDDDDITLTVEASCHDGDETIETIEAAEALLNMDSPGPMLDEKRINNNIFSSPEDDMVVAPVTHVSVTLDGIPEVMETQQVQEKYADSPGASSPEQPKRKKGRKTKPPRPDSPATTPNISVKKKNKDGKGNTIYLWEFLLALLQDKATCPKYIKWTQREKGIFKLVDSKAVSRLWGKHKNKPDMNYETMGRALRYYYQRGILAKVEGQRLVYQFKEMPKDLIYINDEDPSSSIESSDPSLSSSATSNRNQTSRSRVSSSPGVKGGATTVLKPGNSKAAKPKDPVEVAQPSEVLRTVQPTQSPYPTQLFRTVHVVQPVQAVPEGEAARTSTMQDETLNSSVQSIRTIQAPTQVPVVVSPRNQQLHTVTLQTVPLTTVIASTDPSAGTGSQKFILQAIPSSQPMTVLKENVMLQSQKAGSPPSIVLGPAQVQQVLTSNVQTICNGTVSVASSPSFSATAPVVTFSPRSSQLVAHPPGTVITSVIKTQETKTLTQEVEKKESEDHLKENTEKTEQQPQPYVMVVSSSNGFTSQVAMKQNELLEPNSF
# Procedure, shortened: as §1
# EHF = molecular target: T4, EHF (Homo sapiens, UniProt Q9NZC4 1-300)
# T4 sequence: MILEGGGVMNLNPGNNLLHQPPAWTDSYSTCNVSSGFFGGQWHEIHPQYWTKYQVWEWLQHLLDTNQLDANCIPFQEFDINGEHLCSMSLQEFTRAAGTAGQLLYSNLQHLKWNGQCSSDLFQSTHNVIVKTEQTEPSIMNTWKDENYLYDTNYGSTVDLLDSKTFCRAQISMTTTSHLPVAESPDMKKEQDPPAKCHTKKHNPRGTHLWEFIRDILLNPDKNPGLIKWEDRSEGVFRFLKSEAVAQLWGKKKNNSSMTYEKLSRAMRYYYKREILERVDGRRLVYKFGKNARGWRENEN
# Procedure, shortened: as §1
# SPIB = SPIB (Homo sapiens, UniProt Q01892 1-262)
# Sequence of SPIB (Q01892 whole entry): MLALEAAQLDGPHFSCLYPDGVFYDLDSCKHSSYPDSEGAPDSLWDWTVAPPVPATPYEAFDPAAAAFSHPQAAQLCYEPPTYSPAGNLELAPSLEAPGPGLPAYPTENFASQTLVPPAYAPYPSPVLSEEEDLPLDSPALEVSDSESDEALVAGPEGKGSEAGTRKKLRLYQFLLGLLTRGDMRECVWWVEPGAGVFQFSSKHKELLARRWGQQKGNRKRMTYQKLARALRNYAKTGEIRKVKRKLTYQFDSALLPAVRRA
# Procedure, shortened: as §1
# ELK3 = molecular target: T5, ELK3 (Homo sapiens, UniProt P41970 1-407)
# T5 sequence: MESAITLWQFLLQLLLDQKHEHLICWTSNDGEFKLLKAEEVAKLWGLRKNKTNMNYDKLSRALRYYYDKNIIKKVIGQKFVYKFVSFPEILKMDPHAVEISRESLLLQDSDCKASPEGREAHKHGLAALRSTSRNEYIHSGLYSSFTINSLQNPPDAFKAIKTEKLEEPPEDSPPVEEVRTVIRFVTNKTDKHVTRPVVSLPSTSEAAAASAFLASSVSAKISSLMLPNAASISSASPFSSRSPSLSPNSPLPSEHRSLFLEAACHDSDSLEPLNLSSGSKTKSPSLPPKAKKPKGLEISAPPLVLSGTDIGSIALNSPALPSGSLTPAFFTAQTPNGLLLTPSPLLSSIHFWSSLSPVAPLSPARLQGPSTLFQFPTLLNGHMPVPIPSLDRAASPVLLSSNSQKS
# Procedure, shortened: as §1
# FEV = molecular target: T6, FEV (Homo sapiens, UniProt Q99581 1-238)
# T6 sequence: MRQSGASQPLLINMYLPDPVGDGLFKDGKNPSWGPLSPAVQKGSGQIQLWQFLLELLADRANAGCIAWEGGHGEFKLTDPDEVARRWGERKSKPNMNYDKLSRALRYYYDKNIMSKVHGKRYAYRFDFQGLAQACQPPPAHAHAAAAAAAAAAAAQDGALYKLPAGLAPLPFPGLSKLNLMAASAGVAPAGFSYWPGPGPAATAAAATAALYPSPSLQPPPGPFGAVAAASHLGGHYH
# Procedure, shortened: as §1
# ETV5 = ETV5 (Homo sapiens, UniProt P41161 1-510)
# Sequence of ETV5 (P41161 whole entry): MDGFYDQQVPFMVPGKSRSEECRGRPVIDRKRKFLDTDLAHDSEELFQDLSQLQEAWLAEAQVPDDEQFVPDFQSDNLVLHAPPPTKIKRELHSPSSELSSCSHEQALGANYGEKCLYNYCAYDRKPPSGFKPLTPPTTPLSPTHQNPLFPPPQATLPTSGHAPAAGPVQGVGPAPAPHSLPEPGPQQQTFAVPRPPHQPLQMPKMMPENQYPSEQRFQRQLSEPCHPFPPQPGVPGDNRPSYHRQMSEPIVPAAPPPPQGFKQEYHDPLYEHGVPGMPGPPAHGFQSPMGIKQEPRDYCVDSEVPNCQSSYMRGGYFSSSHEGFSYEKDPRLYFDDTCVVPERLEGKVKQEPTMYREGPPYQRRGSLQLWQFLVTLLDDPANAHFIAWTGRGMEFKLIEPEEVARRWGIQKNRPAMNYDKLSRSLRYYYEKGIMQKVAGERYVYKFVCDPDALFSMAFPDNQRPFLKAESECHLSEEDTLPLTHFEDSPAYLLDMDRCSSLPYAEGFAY
# Procedure, shortened: as §1
# ELF4 = ELF4 (Homo sapiens, UniProt Q99607 1-663)
# Sequence of ELF4 (Q99607 whole entry): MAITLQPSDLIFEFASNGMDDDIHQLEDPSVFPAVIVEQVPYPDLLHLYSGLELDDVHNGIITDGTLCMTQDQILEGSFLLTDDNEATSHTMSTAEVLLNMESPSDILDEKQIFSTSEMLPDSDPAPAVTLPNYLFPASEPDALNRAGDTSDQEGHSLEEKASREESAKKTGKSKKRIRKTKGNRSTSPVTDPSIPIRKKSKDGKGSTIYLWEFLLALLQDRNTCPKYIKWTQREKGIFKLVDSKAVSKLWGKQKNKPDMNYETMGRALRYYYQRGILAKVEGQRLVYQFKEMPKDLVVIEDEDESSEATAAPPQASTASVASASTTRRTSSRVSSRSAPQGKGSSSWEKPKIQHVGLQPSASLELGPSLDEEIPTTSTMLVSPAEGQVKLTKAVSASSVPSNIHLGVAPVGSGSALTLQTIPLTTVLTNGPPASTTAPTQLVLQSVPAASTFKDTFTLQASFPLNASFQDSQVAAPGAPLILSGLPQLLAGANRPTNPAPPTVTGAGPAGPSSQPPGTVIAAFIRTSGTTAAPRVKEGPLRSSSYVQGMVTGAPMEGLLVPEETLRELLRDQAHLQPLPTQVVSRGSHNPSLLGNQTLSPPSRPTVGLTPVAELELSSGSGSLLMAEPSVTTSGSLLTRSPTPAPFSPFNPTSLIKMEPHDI
# Procedure, shortened: as §1
# ELF3 = molecular target: T7, ELF3 (Homo sapiens, UniProt P78545 1-371)
# T7 sequence: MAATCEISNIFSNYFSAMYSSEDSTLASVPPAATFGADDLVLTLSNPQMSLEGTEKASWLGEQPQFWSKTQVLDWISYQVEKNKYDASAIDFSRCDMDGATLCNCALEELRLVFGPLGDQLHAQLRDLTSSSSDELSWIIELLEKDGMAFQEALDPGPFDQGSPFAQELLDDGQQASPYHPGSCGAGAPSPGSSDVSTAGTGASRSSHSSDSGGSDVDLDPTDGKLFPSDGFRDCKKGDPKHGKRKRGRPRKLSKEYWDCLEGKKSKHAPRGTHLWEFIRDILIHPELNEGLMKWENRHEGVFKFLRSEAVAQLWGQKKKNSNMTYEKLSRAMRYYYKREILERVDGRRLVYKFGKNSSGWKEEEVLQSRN
# Procedure, shortened: as §1
# ETV1 = ETV1 (Homo sapiens, UniProt P50549 1-477)
# Sequence of ETV1 (P50549 whole entry): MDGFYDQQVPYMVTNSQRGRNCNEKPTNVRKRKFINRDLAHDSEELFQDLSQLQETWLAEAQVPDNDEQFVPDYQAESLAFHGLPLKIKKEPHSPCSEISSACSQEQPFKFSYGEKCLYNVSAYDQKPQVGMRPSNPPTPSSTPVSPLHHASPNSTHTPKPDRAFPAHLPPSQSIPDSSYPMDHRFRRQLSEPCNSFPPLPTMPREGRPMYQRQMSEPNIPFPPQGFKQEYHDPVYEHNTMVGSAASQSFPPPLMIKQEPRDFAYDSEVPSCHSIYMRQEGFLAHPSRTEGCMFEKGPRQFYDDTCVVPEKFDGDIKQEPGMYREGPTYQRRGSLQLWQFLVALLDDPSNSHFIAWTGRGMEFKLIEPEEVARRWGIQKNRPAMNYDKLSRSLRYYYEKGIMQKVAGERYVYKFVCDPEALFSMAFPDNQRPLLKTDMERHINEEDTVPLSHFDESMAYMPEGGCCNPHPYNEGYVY
# Procedure, shortened: as §1
# ERF = molecular target: T8, ERF (Homo sapiens, UniProt P50548 1-548)
# T8 sequence: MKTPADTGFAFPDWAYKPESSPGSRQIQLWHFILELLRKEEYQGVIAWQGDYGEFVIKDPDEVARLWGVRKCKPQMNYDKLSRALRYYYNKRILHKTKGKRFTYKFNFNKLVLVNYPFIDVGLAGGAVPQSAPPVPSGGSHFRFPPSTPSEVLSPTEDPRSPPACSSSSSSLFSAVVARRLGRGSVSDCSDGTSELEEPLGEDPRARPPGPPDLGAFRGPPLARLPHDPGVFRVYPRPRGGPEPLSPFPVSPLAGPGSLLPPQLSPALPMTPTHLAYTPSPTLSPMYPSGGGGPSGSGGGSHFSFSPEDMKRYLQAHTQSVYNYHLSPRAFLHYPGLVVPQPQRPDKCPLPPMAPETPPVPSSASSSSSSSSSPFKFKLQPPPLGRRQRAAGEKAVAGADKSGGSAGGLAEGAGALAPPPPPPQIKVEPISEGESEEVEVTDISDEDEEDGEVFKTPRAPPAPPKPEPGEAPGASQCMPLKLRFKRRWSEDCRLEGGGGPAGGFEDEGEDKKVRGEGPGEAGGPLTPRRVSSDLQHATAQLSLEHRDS
# Procedure, shortened: as §1
# ETV3L = molecular target: T9, ETV3L (Homo sapiens, UniProt Q6ZN32 1-361)
# T9 sequence: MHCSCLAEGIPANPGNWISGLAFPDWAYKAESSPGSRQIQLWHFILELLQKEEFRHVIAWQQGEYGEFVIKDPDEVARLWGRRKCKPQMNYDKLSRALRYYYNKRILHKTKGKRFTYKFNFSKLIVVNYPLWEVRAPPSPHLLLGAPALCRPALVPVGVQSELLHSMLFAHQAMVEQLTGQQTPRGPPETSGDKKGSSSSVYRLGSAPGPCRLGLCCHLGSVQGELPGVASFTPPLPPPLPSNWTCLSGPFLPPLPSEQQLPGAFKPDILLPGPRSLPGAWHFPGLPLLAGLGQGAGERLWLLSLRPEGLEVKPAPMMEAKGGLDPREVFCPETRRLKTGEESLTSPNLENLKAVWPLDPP
# Procedure, shortened: as §1
# SPDEF = molecular target: T10, SPDEF (Homo sapiens, UniProt O95238 1-335)
# T10 sequence: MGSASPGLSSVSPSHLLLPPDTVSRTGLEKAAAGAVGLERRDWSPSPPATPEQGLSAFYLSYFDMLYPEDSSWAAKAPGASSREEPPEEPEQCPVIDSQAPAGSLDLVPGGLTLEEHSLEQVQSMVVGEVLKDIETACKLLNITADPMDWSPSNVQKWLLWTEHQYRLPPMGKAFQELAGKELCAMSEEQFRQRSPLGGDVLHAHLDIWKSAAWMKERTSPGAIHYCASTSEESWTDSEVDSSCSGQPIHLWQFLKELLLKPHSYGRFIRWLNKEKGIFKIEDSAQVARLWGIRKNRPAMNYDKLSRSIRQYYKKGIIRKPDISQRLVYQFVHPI
# Procedure, shortened: as §1
# ETV7 = molecular target: T11, ETV7 (Homo sapiens, UniProt Q9Y603 1-341)
# T11 sequence: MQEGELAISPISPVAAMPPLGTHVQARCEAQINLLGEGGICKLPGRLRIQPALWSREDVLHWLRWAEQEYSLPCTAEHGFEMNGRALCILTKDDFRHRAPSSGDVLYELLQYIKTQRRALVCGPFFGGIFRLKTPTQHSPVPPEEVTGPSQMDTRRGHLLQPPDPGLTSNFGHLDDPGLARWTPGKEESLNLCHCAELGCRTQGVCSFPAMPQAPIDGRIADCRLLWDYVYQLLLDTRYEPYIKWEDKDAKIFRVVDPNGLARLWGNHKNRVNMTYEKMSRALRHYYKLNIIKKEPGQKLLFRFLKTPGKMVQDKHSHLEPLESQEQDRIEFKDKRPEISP
# Procedure, shortened: as §1
# ETV3 = molecular target: T12, ETV3 (Homo sapiens, UniProt P41162-2 1-143)
# T12 sequence: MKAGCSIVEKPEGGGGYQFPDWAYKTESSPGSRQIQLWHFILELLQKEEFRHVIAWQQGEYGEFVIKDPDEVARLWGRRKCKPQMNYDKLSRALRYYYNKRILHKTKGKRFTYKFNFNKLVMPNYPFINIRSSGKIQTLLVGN
# Procedure, shortened: as §1
sequence,measurement,setting,value
AGTCCC,binding signal,ELK1,"1.06 fold enrichment (6-mer frequency, TF over GST control)"
same,binding signal,GABPA,"1.03 fold enrichment (6-mer frequency, TF over GST control)"
same,binding signal,ERG,"1.07 fold enrichment (6-mer frequency, TF over GST control)"
same,binding signal,ELF1,"1.08 fold enrichment (6-mer frequency, TF over GST control)"
same,binding signal,EHF,"1.01 fold enrichment (6-mer frequency, TF over GST control)"
same,binding signal,SPIB,"1.03 fold enrichment (6-mer frequency, TF over GST control)"
same,binding signal,ELK3,"1.01 fold enrichment (6-mer frequency, TF over GST control)"
same,binding signal,FEV,"1.09 fold enrichment (6-mer frequency, TF over GST control)"
same,binding signal,ETV5,"1.04 fold enrichment (6-mer frequency, TF over GST control)"
same,binding signal,ELF4,"1.06 fold enrichment (6-mer frequency, TF over GST control)"
same,binding signal,ELF3,"1.11 fold enrichment (6-mer frequency, TF over GST control)"
same,binding signal,ETV1,"1.11 fold enrichment (6-mer frequency, TF over GST control)"
same,binding signal,ERF,"1.17 fold enrichment (6-mer frequency, TF over GST control)"
same,binding signal,ETV3L,"1.04 fold enrichment (6-mer frequency, TF over GST control)"
same,binding signal,SPDEF,"1.03 fold enrichment (6-mer frequency, TF over GST control)"
same,binding signal,ETV7,"1.07 fold enrichment (6-mer frequency, TF over GST control)"
same,binding signal,ETV3,"1.06 fold enrichment (6-mer frequency, TF over GST control)"
